Inconclusive results are not listed. The source made the active and inactive calls. How the source made its calls: active means hit-call score of the fitted dose curve at least 0.9, where 1 is the maximum; inconclusive means response in the unintended direction; inactive means score below 0.9.
Molecular target: Bile acid receptor (Homo sapiens) (UniProt Q96RI1)
Experiment: ATG_FXR_TRANS: Attagene TRANS-FACTORIAL HepG2 Assay for Farnesoid X Receptor (FXR) (AID 2282979);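 further: hits raise reporter mRNA above DMSO so AC50 marks FXR activation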
Details: HepG2 Attagene TRANS FXR-GAL4 reporter transcription
Description: ATG_TRANS is a cell-based, multiplexed-readout assay that uses HepG2, a human liver cell line, with measurements taken at 24 hours after chemical dosing in a 24-well plate.ATG_FXR_TRANS is one of 30 assay component(s) measured or calculated from the ATG_TRANS assay. It is designed to make measurements of mRNA induction, a form of inducible reporter, as detected with fluorescence intensity signals by Reverse transcription polymerase chain reaction (RT-PCR) and Capillary electrophoresis technology.Data from the assay component ATG_FXR_TRANS was analyzed into 1 assay endpoint. This assay endpoint, ATG_FXR_TRANS, was analyzed in the positive analysis fitting direction relative to DMSO as the negative control and baseline of activity. Using a type of inducible reporter, measures of mRNA for gain-of-signal activity can be used to understand the reporter gene at the transcription factor-level as they relate to the gene NR1H4. Furthermore, this assay endpoint can be referred to as a primary readout, because this assay has produced multiple assay endpoints where this one serves a reporter gene function. To generalize the intended target to other relatable targets, this assay endpoint is annotated to the nuclear receptor intended target family, where the subfamily is non-steroidal.
Human liver HepG2 cells are transiently transfected with multiple reporter transcription units (MRTUs) in 6-well plates using FuGene 6 reagent (Roche; 3 ml FuGene/1 mg DNA). The MRTU constructs are regulated by a cis-regulating element (promoter). […] A major difference between the CIS and TRANS system is that in CIS activities of endogenous TFs are measured, whereas the TRANS assay evaluates changes in activities of exogenous, chimeric NR-Gal4 proteins. […] At the end of 24 hour incubation, total RNA was isolated using TriZol reagent (Invitrogen). The isolated RNA is then reverse-transcribed using oligo(dT) primer and Mo-MLV reverse transcriptase (Invitrogen) with DNAse I (Ambion) treatment for 30 min. The one-tenth of the produced cDNA was amplified by PCR using Taq DNA polymerase (Invitrogen) and two reporter sequence-specific primers. The PCR products were fluorescently labeled by primer extension with 6-arboxyfluorescein (6-FAM) 5'-labeled reporter sequence-specific primer (2 min at 95 C, 20 s at 68 C and 10 min at 72 C) and these products were digested with 5U of HpaI (New England Biolabs) for 2h at 37 C. The fragments were purified using Qiaquick PCR columns (Qiagen), analyzed on an ABI 3130xL genetic analyzer (Applied Biosystems) with peak positions identified by using a set of X-rhodamine (ROX)-labeled MapMarker1000 molecular weight standards (BioVentures). The raw capillary electrophoresis data was processed using Attagraph software (Attagene).

Bile acid receptor (Homo sapiens), sequence (Q96RI1 whole entry, looked up): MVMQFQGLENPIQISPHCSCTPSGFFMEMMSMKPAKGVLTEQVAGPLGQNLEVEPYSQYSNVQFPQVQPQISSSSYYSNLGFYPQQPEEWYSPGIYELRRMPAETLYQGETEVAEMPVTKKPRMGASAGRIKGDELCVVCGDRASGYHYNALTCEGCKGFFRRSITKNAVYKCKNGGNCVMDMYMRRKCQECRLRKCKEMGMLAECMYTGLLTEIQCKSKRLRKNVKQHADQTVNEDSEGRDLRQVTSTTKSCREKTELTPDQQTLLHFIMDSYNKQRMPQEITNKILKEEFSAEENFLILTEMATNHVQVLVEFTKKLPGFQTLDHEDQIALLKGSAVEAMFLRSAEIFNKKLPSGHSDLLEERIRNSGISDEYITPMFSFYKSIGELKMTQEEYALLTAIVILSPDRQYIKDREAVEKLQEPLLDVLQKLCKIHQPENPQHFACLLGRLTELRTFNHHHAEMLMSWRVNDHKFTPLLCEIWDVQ

Structure (SMILES) | outcome | AC50
C[C@@H]1O[C@@H](O[C@H]2C[C@@H](O)[C@]3(CO)[C@H]4[C@H](O)C[C@]5(C)[C@@H](C6=CC(=O)OC6)CC[C@]5(O)[C@@H]4CC[C@]3(O)C2)[C@H](O)[C@H](O)[C@H]1O | inactive | –
O=S(=O)(F)C(F)(F)C(F)(F)C(F)(F)C(F)(F)F | inactive | –
Brc1ccc(Oc2c(Br)cc(Br)cc2Br)c(Br)c1 | inactive | –
Cc1cc(C(C)(C)c2ccc(O)c(C)c2)ccc1O | – | 4.72 µM (active)
Nc1ccc(N)cc1 | inactive | –
CC(=O)C(F)(F)C(F)(F)F | inactive | –
COc1ccc([N+](=O)[O-])cc1O | inactive | –
Cc1cccc(OP(=O)(Oc2cccc(C)c2)Oc2cccc(C)c2)c1 | inactive | –
CN(C)[C@@H]1C(=O)C(C(N)=O)=C(O)[C@@]2(O)C(=O)C3=C(O)c4c(O)ccc(Cl)c4[C@@](C)(O)[C@H]3C[C@@H]12 | inactive | –
O=C1C=CC(=O)c2ccccc21 | inactive | –
Cc1cccc(C)c1NC(=O)CN1CCCC1=O | inactive | –
O=NN1CCCCCCC1 | inactive | –
O=C(NC(=O)c1c(F)cccc1F)Nc1ccc(Cl)cc1 | inactive | –
COC(F)(C(F)(F)C(F)(F)F)C(F)(C(F)(F)F)C(F)(F)F (stereo not given) | inactive | –
CCCSP(=S)(OCC)Oc1ccc(SC)cc1 (stereo not given) | inactive | –
CCC[CH2][Sn]([Cl])([Cl])[CH2]CCC | inactive | –
CCCCOP(=O)(CCCC)OCCCC | inactive | –
BrCC(Br)c1ccccc1 (stereo not given) | inactive | –
CC(c1ccccc1)(c1ccc(O)cc1)c1ccc(O)cc1 | – | 12.5 µM (active)
C1CCC(C2CCCCC2)CC1 | inactive | –

Structure (SMILES) | outcome | AC50
C[N+](C)(C)Cc1ccccc1 | inactive | –
O=C(Nc1ccc(Br)cc1)c1cc(Br)cc(Br)c1O | inactive | –
O=S1(=O)OC(c2cc(Br)c(O)c(Br)c2)(c2cc(Br)c(O)c(Br)c2)c2ccccc21 | inactive | –
CCCCCCCCBr | inactive | –
Cc1cc(Cl)ccc1O | inactive | –
c1cc[c]([Sb]([c]2ccccc2)[c]2ccccc2)cc1 | inactive | –
[Cl][Sn]([c]1ccccc1)([c]1ccccc1)[c]1ccccc1 | inactive | –
CC(C)(COCC1CO1)COCC1CO1 (stereo not given) | inactive | –
OC(c1ccc(Cl)cc1)(c1ccc(Cl)cc1)c1cccnc1 | inactive | –
[F][Sn]([c]1ccccc1)([c]1ccccc1)[c]1ccccc1 | inactive | –
Cc1cc(C(F)(C(F)(F)F)C(F)(F)F)ccc1NC(=O)c1cccc(I)c1C(=O)NC(C)(C)CS(C)(=O)=O | inactive | –
CCCCS(=O)(=O)Cl | inactive | –
CN(N=O)c1ccc([N+](=O)[O-])cc1 | inactive | –
CC1(C)COP(Oc2ccccc2)OC1 | inactive | –
C=CC(Cl)CCl (stereo not given) | inactive | –
CCC[CH2][Sn]([CH2]CCC)([CH2]CCC)[CH2]CCC | inactive | –
c1ccc(-c2cccc(-c3ccccc3)c2)cc1 | inactive | –
O=C/C(Cl)=C(/Cl)C(=O)O | inactive | –
CC(C=O)Cc1ccc2c(c1)OCO2 (stereo not given) | inactive | –
CC(C)(c1ccc(O)c(-c2ccccc2)c1)c1ccc(O)c(-c2ccccc2)c1 | inactive | –

Source: PubChem BioAssay (EPA / NIEHS)
